Among all 310,000 compounds or so, about 14,000 (4.5%) showed an effect of 50% or more. Effects have a minus sign here. Many of the other results were omitted from the sample, so strong results are more common in it than they were.
What follows are compounds tested against human ether-à-go-go-related gene (hERG) potassium channel (human, UniProt Q12809) (assay: primary screen, population patch clamp on CHO cells stably expressing hERG; higher = less effect of the substance).
Sequence of human ether-à-go-go-related gene (hERG) potassium channel (Q12809 whole entry, looked up): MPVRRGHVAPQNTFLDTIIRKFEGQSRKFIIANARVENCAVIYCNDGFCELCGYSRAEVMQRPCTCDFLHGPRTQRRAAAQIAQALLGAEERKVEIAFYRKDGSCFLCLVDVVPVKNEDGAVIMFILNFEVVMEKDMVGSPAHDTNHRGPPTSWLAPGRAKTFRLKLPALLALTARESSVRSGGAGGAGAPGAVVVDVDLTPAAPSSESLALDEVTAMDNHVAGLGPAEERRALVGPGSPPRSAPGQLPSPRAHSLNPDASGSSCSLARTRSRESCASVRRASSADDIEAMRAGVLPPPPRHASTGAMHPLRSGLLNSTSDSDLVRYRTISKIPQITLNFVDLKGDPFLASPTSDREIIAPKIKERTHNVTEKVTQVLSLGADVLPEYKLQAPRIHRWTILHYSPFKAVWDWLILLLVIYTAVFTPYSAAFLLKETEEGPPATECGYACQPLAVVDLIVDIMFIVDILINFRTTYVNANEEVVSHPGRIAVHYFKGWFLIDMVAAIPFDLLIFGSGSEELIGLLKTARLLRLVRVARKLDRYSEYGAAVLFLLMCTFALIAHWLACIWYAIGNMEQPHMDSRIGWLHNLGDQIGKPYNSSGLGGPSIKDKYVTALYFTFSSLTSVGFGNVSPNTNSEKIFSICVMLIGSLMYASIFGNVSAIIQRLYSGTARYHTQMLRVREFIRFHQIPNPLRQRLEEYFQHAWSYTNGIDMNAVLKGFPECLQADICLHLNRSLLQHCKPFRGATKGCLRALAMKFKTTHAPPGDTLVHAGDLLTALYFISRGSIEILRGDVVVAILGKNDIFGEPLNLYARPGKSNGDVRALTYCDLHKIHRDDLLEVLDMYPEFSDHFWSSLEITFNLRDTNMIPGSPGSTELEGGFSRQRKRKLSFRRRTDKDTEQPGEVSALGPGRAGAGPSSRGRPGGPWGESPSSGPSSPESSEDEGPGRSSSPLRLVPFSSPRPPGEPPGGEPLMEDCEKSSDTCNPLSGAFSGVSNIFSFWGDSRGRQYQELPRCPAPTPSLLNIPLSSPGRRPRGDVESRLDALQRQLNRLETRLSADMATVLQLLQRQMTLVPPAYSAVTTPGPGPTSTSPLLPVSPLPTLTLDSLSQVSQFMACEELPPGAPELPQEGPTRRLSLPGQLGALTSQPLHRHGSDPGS
In the case of `C1CCC(n2nnnc2CN2CCCC2)CC1`, the “hERG current change (%, negative = inhibition) at 10uM” value is reported as -1.31%. For `O=C(Nc1ccccc1N1CCCCC1)c1ccc(Cl)cc1`, the “hERG current change (%, negative = inhibition) at 10uM” value was 12.6%. With `COCCN(CC(=O)Nc1cccc(C)c1C)C(=O)c1cc2ccccc2cc1OC` the “hERG current change (%, negative = inhibition) at 10uM” value was -26.7%. For `COc1ccc(CNC(=O)C2(CC3CC(c4ccccc4)=NO3)CCN(C(=O)c3cccc(O)c3)CC2)cc1` (stereo not drawn), the “hERG current change (%, negative = inhibition) at 10uM” value was -68.2%. In the case of `CN1CCN(c2ccc([N+](=O)[O-])cc2NC(=O)c2ccco2)CC1`, the “hERG current change (%, negative = inhibition) at 10uM” value is reported as -66.9%. With `O=C(c1ccco1)N1CCN(Cc2nc(Cc3ccccc3)no2)CC1` the “hERG current change (%, negative = inhibition) at 10uM” value was -8.87%. `Cc1[nH]n(-c2ccccc2)c(=O)c1/C=N/NC(=O)c1ccccc1F` was tested, and the “hERG current change (%, negative = inhibition) at 10uM” value was 2.32%. With `COC(=O)C1=C(c2ccc(F)cc2OCc2ccccc2)C[C@@H]2CC[C@H]1N2C(=O)NC(C)C` the “hERG current change (%, negative = inhibition) at 10uM” value was -35.3%. `O=C(CSc1nnc(-c2cccs2)n1-c1ccccc1)NCc1ccco1` was tested, and the “hERG current change (%, negative = inhibition) at 10uM” value was -73%. In the case of `CCCc1nn2c(=O)cc(CSCC(=O)Nc3ccccc3OC)nc2s1`, the “hERG current change (%, negative = inhibition) at 10uM” value is reported as 14.8%. `COc1ccc(N(CC(=O)N2CCN(c3ccc(Cl)cc3)CC2)S(=O)(=O)c2c(C)n[nH]c2C)cc1` was tested, and the “hERG current change (%, negative = inhibition) at 10uM” value was -10.1%. For `CCNc1nn2ccccc2c1/C=C(\C#N)C(=O)OCC`, the “hERG current change (%, negative = inhibition) at 10uM” value was -4.06%. With `CCOCC(=O)Nc1ccc(Br)c(C)c1` the “hERG current change (%, negative = inhibition) at 10uM” value was 4.88%. For `CC1CCCCC1NCC(=O)NCc1ccc(F)cc1.O=C(O)C(=O)O` (stereo not drawn), the “hERG current change (%, negative = inhibition) at 10uM” value was -8.33%. In the case of `CSc1ccc(C(=O)C2CCCN(Cc3ccn[nH]3)C2)cc1` (stereo not drawn), the “hERG current change (%, negative = inhibition) at 10uM” value is reported as -26.6%. In the case of `COc1cccc(C(=O)C2CCCN(Cc3cccc(-n4cccn4)c3)C2)c1` (stereo not drawn), the “hERG current change (%, negative = inhibition) at 10uM” value is reported as -64.5%. In the case of `O=[N+]([O-])c1cccc(/C=N/Nc2ncc(Br)cn2)c1`, the “hERG current change (%, negative = inhibition) at 10uM” value is reported as 19.6%. For `Cc1nc(C(=O)NC2CC2)sc1C1(C)CC(c2ccccc2)=NO1` (stereo not drawn), the “hERG current change (%, negative = inhibition) at 10uM” value was -8.63%. `CCc1cc(=O)[nH]c(SCC(=O)Nc2cc(C)on2)n1` was tested, and the “hERG current change (%, negative = inhibition) at 10uM” value was -4.55%. With `CCOC(=O)C1CCN(Cc2cnc(Oc3ccc(N)cc3)s2)CC1` the “hERG current change (%, negative = inhibition) at 10uM” value was -10.6%. For `OC(COc1ccc2ccccc2c1)CN1CCCC1` (stereo not drawn), the “hERG current change (%, negative = inhibition) at 10uM” value was -19.1%. For `COc1ccc(CN2CCC(Cc3ccccc3)CC2)cc1OC.O=C(O)C(=O)O`, the “hERG current change (%, negative = inhibition) at 10uM” value was -70.3%. `CCN(C(=O)CSc1nc2ccccc2c(=O)n1-c1ccc(C)cc1)C1CCS(=O)(=O)C1` (stereo not drawn) was tested, and the “hERG current change (%, negative = inhibition) at 10uM” value was -11.6%. For `O=C(c1ccco1)N1CCN(c2ncnc3c2cnn3-c2ccccc2)CC1`, the “hERG current change (%, negative = inhibition) at 10uM” value was -64.5%. With `COc1ccc(C(=O)C2CCCN(C(=O)Cn3ccc(C)n3)C2)cc1OC` (stereo not drawn) the “hERG current change (%, negative = inhibition) at 10uM” value was 19.1%. In the case of `CCOC(=O)N1CCN(Cc2nnc(-c3ccccc3Cl)o2)CC1.Cl`, the “hERG current change (%, negative = inhibition) at 10uM” value is reported as 11.4%. With `CCN(C(=O)COC(=O)c1ccc2ccccc2c1)c1c(N)n(Cc2ccccc2)c(=O)[nH]c1=O` the “hERG current change (%, negative = inhibition) at 10uM” value was 14.1%. In the case of `CC1CCCN(CCCNC(=O)CN2C(=O)COc3ccccc32)C1` (stereo not drawn), the “hERG current change (%, negative = inhibition) at 10uM” value is reported as -4.59%. With `Cc1oc(-c2cccc(Cl)c2)nc1CN1CCC(C(=O)NCC2CCCO2)CC1` (stereo not drawn) the “hERG current change (%, negative = inhibition) at 10uM” value was -57.1%. In the case of `CC(=O)C1C2c3ccccc3OC1(C)N=c1s/c(=C/c3cn(C)nc3C)c(=O)n12` (stereo not drawn), the “hERG current change (%, negative = inhibition) at 10uM” value is reported as -0.454%. `COc1ccc(-c2cc(C(=O)Nc3c(C)n(C)n(-c4ccccc4)c3=O)no2)cc1` was tested, and the “hERG current change (%, negative = inhibition) at 10uM” value was 6.42%. For `Cc1ccccc1/C=C1\Sc2ccc(C(=O)N3CCN(c4ccccn4)CC3)cc2N(C)C1=O`, the “hERG current change (%, negative = inhibition) at 10uM” value was -26.1%. For `CC(CCc1ccccc1)NCC#N.Cl` (stereo not drawn), the “hERG current change (%, negative = inhibition) at 10uM” value was 18.9%. `Cc1cc(CNC(=O)COc2ccc(C#N)cc2)c2ccccc2n1` was tested, and the “hERG current change (%, negative = inhibition) at 10uM” value was -47.2%. With `CC(C)Cn1c(SCC(=O)N(C)C2CCS(=O)(=O)C2)nc2cc(Cl)ccc2c1=O` (stereo not drawn) the “hERG current change (%, negative = inhibition) at 10uM” value was -31.5%. `CC1CC(C)CN(C(=O)C2CCCN(c3ncnc4c3nc3n4CCCCC3)C2)C1` (stereo not drawn) was tested, and the “hERG current change (%, negative = inhibition) at 10uM” value was -35.8%. For `Cc1ccc(C(=O)NCC(=O)OCC(=O)Nc2ccc(Cl)cc2C(F)(F)F)cc1C`, the “hERG current change (%, negative = inhibition) at 10uM” value was -4.47%. For `Cc1ccsc1C(=O)C1CCCN(Cc2cc(C(C)C)n[nH]2)C1` (stereo not drawn), the “hERG current change (%, negative = inhibition) at 10uM” value was -43.9%. `CC(=O)N1N=C(c2cccnc2)OC1c1ccc(C(C)C)cc1` (stereo not drawn) was tested, and the “hERG current change (%, negative = inhibition) at 10uM” value was -30.1%. For `CC(C)(C)c1ccc(NC(=S)NCc2cccs2)cc1`, the “hERG current change (%, negative = inhibition) at 10uM” value was 4.35%. `CCC(C(=O)Nc1nccs1)c1ccccc1` (stereo not drawn) was tested, and the “hERG current change (%, negative = inhibition) at 10uM” value was 9.98%. In the case of `COc1cc(C(=O)COC(=O)C2CCN(c3ccc(C(F)(F)F)cn3)CC2)ccc1OC(F)F`, the “hERG current change (%, negative = inhibition) at 10uM” value is reported as -59.1%. In the case of `C/C(=N/NC(=O)CNC(=O)c1ccccc1)c1ccc(C)cc1`, the “hERG current change (%, negative = inhibition) at 10uM” value is reported as -41.5%. `CCCNC(=O)CS(=O)(=O)Cc1nc(-c2ccccc2C)oc1C` was tested, and the “hERG current change (%, negative = inhibition) at 10uM” value was 3.88%. In the case of `O=C(c1ccccc1Br)N1CCN(c2ccccn2)CC1`, the “hERG current change (%, negative = inhibition) at 10uM” value is reported as 9.41%.

Source: article PMC4336329 (PLoS ONE, 2015)
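Note: peak tail current of the secondary pulse compared with the same well before compound.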
